The subject of the assay is MDA-MB-468 breast. Nature of the assay: NCI-60 one-dose screen, 48 h (100 = growth as untreated, 0 = no growth, -100 = all killed). As to conditions: 10 µM unless noted.

This is part of a sample that, as a whole, favours compounds with a hit. Of some 83,000 tested, about 20% had one in any assay.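 48-hour exposure, single concentration, 96-well plates; percent growth endpoint where 0 means no net growth. Active: below 10.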 The source made the active and inactive calls.

In PubChem BioAssay (NCI) one finds growth data, which are given here for 14 molecules.

Regarding `COc1cc(/C=C/c2nnc(-c3cc(-c4ccccc4)n[nH]3)o2)cc(OC)c1OC`, the growth is 101% (inactive). Next, `CCCCCCCCCCCCCCCC(=O)OC[C@@]1(O)C[C@@]23CC[C@@H]4C(C)(C)CCC[C@@]4(C)[C@@H]2CC[C@H]1C3`: 103% (inactive); `Brc1cnc2ccccc2c1`: 113% (inactive); `CCOC(=O)C(=O)Cc1cccnn1`: 102% (inactive). Next, `COc1cc(C(=O)N(C(C)C)C2CCCCC2)cc(OC)c1OC`: 89.8% (inactive); `CN1CCN(CCCN2c3ccccc3Sc3ccc(C(F)(F)F)cc32)CC1`: -2.21% (active); `C=C(C)[C@@H]1CC[C@]2(COCCCNCCC#N)CC[C@]3(C)[C@H](CC[C@@H]4[C@@]5(C)CC[C@H](OCCCNCCC#N)C(C)(C)[C@@H]5CC[C@]43C)[C@@H]12`: 8.32% (active). Regarding `NC(=O)NC1(C(=O)O)CCCC1`, the growth is 119% (inactive). In the case of `CCC(=O)OCc1ccc(OC)cc1` it was 87.3% (inactive); in that of `Nn1c(Nc2ccc(S(=O)(=O)Nc3ncccn3)cc2)nnc(/C=C/c2c(O)ccc3ccccc23)c1=O`, 96% (inactive). In the case of `C=C(C)[C@@H]1CC[C@]2(COC3CCCCO3)CC[C@]3(C)[C@H](CC[C@@H]4[C@@]5(C)C=C(C=O)C(=O)C(C)(C)[C@@H]5CC[C@]43C)[C@@H]12` (some centres undefined) it was -53.1% (active).

As for `c1ccc2cc(C[n+]3ccn(CCCCCCn4cc[n+](Cc5ccc6ccccc6c5)c4)c3)ccc2c1`, the growth is 10.1% (inactive). Next, `CC(=O)Nc1ccc(C(=O)/C=C/c2ccc(N(C)C)cc2)cc1`: 95.6% (inactive); `Nc1c2c(c(O)c3c1=C(CO)C=N3)=NCCS2=O` (centres undefined): -79.6% (active).
